Compounds with a hit are over-represented: about 21% of the library has one in this group of screens.
AMA1 RON2 block – inhibitors of Plasmodium falciparum AMA1-RON2 interaction | AlphaScreen AMA1-biotinylated RON2 peptide binding | Potency, µM (highest dose often 58.2 µM), for inactives: at the top dose activity change, negative = inhibition, actives largely listed as inhibitors | hit rate 0.2% among 360,000 | AID 720542;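 also: potency is read from the fitted curve at half-maximal effect; 0% = vehicle wells and -100% = peptide control; nearly all actives have a fitted effect of over 45% in size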
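AMA1 (3D7) with his tag at 25 nM final met compounds first, then biotinylated RON2 peptide at 25 nM; detection used donor plus acceptor beads, 10 µg/mL apiece, read by AlphaScreen after 30 min at room temperature.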
Pf growth 48h – P. falciparum growth inhibition at 48 hours (one generation) | Potency, µM (highest dose often 28.7 µM), for inactives: at the top dose activity change, negative = inhibition, usual class: inhibitors | hit rate 5.9% among 310,000 | AID 504832 | P. falciparum luciferase growth in erythrocytes, 48 h; also: potency is read from the fitted curve at half-maximal effect; % is scaled to controls: 0 for no effect and ±100 for the full control effect
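Cell-based growth assay: transgenic P. falciparum expressing firefly luciferase, cultured in red cells within RPMI 1640 containing 0.5% w/v Albumax, 24 mM bicarbonate and gentamycin. A drop in luciferase activity indicates inhibition.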
HCV inh – HCV inhibition. Potency, µM (doses to about 41.8 µM), inactives show at the top dose activity change, negative = inhibition, actives largely listed as inhibitors. hit rate 3.4% among 340,000. Huh7.5.1 HCVcc-Cre infection, luciferase reporter, 44 h; also: potency is read from the fitted curve at half-maximal effect; % is scaled to controls: 0 for no effect and ±100 for the full control effect
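Cells seeded at 1,000/well and cultured 4 h, then compounds added followed by HCVcc-Cre virus (~0.5 moi). After 44 h further culture, luciferase substrate was added, plates held 15 min at room temperature, and luminescence read for 15 sec.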
Pf growth 96h – inhibits malaria parasite growth, 96 h | hit rate 6.9% among 320,000 | Potency, µM (series often up to 28.7 µM), without a hit: top-dose activity change, negative = inhibition, hits mostly inhibitors | P. falciparum luciferase reporter growth, 96 h; also: potency is read from the fitted curve at half-maximal effect; % is scaled to controls: 0 for no effect and ±100 for the full control effect
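Delayed-death screen, second-generation endpoint: infected erythrocytes, 2% hematocrit, 0.05% parasitemia final; 96 hours at 37 C, 5% CO2; luciferase detection reagent; luminescence decrease equals reduced growth.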
Cycloheximide cs – affects cycloheximide protein synthesis inhibition readout, counter-screen | cell reporter, cycloheximide protein synthesis inhibition counterscreen | max response, % | hit rate 12% among 300,000; in the data active = max response mostly above about 13%, no sharp cut-off; inactive = mostly below about 14%; also: read at 38.3 µM for the half of the compounds with a filed dose; 0% is about no effect
Shiga toxin inh – blocks Shiga toxin action in Vero cells. Vero cells, Shiga toxin protein synthesis inhibition reporter. inhibition, % at 38.7 µM. hit rate 9.2% among 290,000; in the data active = inhibition mostly above about 28%, no sharp cut-off; inactive = mostly below about 43%; also: 0% is about no effect
Active calls of the source: *; i = inactive; u = inconclusive; x = no result given. Unless noted, calls follow the shape of the dose curve; as a rule, active = well fitted curve in the direction sought with a large enough effect; inconclusive = small, poorly fitted or top-dose-only effect, or another doubt; inactive = no such curve, though single readings can be large; an effect the other way counts as inactive or inconclusive.

SMILES	AMA1 RON2 block	Pf growth 48h	HCV inh	Pf growth 96h	Cycloheximide cs	Shiga toxin inh
CCc1ccc(CN(C(=O)c2oc3ccccc3c2C)C2CCS(=O)(=O)C2)cc1 (configuration not stated)	-5%	u	-2%	u	-2	-3
CCCCN1C(=O)N(CCc2ccc(F)cc2)S(=O)(=O)c2cc(C(F)(F)F)ccc21	13%	x	u	x	x	x
CC(=O)N1CCN(S(=O)(=O)c2ccc3c(c2)CCC(=O)N3)CC1	4%	27%	10%	98%	x	x
COc1cc(OC)c(NC(=O)c2ccoc2C)cc1Cl	-3%	-9%	u	x	-2	12
COCCn1c(=NC(=O)c2ccc(S(=O)(=O)N3CCc4ccccc4C3)cc2)sc2cc(OC)ccc21	-7%	u	13µM*	5.2µM*	-4	-5
Cc1ccc(/C=C/C(=O)NCCCn2ccnc2)cc1	-4%	u	11%	35%	-3	-13
O=C(Nc1ccc2[nH]ccc2c1)c1cccs1	-13%	152%	-1%	424%	27*	55*
Cn1c(SCc2ccc(Br)cc2)nc2ccccc2c1=O	17%	0%	u	u	-2	16
Cc1cccc(NC(=S)NNC(=O)c2csc(C(C)C)c2)c1	48%	128%	-23%	116%	42*	42*
Cc1nc2ccc(NC(=S)NC3CC3)cc2nc1C	7%	44%	18%	58%	19*	8
Cc1ccc(-c2nsc3c(N4CCC(C(N)=O)CC4)ncnc23)cc1	-8%	149%	16%	u	33*	52*
CSc1ccccc1C(=O)NCCSC(C)(C)C	-3%	2%	5%	13%	7	12
CC(C)c1c(C(=O)N/N=C/c2ccc(OCc3ccccc3)cc2)nnn1-c1nonc1N	-1%	u	u	u	-2	21
OCCNc1c2c(nc3ccccc13)CCCC2	0%	54%	-3%	-6%	-3	-10
CCOCCCN(C(=O)c1snc(C(N)=O)c1N)C(C(=O)NC1CCCC1)c1ccc(O)cc1 (configuration not stated)	9%	-3%	-4%	u	-6	-4
Cc1ccc(C)c(NC(=O)COC(=O)CCC(=O)c2cccs2)c1	-5%	37%	1%	0%	1	-6
CCCc1cc(=O)n2[nH]c(-c3ccc(Cl)cc3)cc2n1	-4%	0%	16%	u	57*	92*
Cc1cc(/C=C2\SC(=O)N(CC(=O)Nc3ccccc3F)C2=O)c(C)n1C	-8%	-8%	13%	107%	-2	-8
Cc1ccc(-c2oc3ncnc(N)c3c2-c2ccc(C)cc2)cc1	0%	7.4µM*	u	10%	2	-10
CCN(C(=O)COC(=O)c1cc(OC)ccc1Br)C1CCS(=O)(=O)C1 (configuration not stated)	0%	x	0%	x	x	x
Cc1ccc(NC(=O)CSc2nc3sc(C)cc3c(=O)n2C)cc1	25%	u	-23%	9.3µM*	-3	-14
Cn1c(-c2ccsc2)c(-c2cccs2)c2cc(-c3ccc4[nH]ccc4c3)ccc21	-9%	5.2µM*	u	5.9µM*	x	x
CCN(CC)CCN(Cc1cc2cc3c(cc2[nH]c1=O)OCO3)C(=S)NCCCOC	3%	-6%	15%	13µM*	1	-5
CCOc1ccc(-n2c(=S)sc3c(=O)[nH]c(SCC(=O)NC4CCCCC4)nc32)cc1	-30%	x	x	x	x	x
O=C(NCCNS(=O)(=O)c1ccccc1Cl)c1cc(OCC(F)(F)F)ccc1OCC(F)(F)F	42%	u	3%	12µM*	-5	-9
SMILES	AMA1 RON2 block	Pf growth 48h	HCV inh	Pf growth 96h	Cycloheximide cs	Shiga toxin inh
CC(C)C(=O)Nc1ccc(NC(=S)NC(=O)c2cc3ccccc3o2)cc1	0%	-14%	1%	u	7	-8
N#Cc1c(NC(=S)NC(=O)C2CCCC2)sc2c1CCCCC2	34%	-7%	u	-27%	23*	27*
Cc1ccc(C(=O)NC(C)(COc2nonc2C)COc2nonc2C)cc1	10%	12µM*	-30%	x	-2	-23
C/C(=N/NC(=O)Cc1cccc2ccccc12)c1cccs1	31%	-26%	-15%	-16%	2	-13
CCN(CCCNC(=O)CCc1nc(-c2ccc(OC)cc2)no1)c1cccc(C)c1	u	x	u	13µM*	-2	28
O=C(C[n+]1cccc(/C=N/O)c1)N1CCCc2ccccc21	1%	u	2%	48%	-6	21
O=C(Nc1ccccc1)c1ccc(C(=O)Nc2ccccc2)nc1	1%	46%	-3%	8%	16	49*
CCOC(=O)c1c(C)cc2c(CO)n[nH]c(=O)c2c1C	9%	x	x	x	x	x
CC(C)(C)c1ccc(NC(=O)COC(=O)c2ccc([N+](=O)[O-])s2)cc1	-22%	22%	16%	-3%	14*	63
CN(CC(=O)Nc1ccc(OC(F)(F)F)cc1)C(=O)Cc1cccs1	-7%	x	-15%	x	x	x
O=C(CCCCCNC(=O)N1CCn2c1nc1ccccc12)NCCc1ccccc1	16%	u	-20%	7.4µM*	-1	-3
O=C(COC(=O)c1ccc(S(=O)(=O)NCc2ccco2)cc1)NC1CCCCC1	-17%	x	12%	11%	3	-2
C/C=C/c1ccc(OCCCCN(C)Cc2ccccc2)c(OC)c1	u	-15%	11µM*	i	-3	x
CCc1ccc(NS(=O)(=O)c2c(C(=O)N3CCCCCC3)c(C)n(C)c2C)cc1	-4%	14%	6%	7%	2	6
O=C1[C@H]2[C@@H](c3ccccc3)N[C@]3(CCCN(CC4CCCCC4)C3=O)[C@H]2C(=O)N1Cc1ccccc1	-1%	x	x	x	x	x
COc1cccc(CNC(=O)Cn2ccc3cc(S(=O)(=O)N4CCCC4)ccc32)c1	0%	u	-28%	21%	7	-2
Oc1ccc(Br)cc1CNc1nccs1	11%	u	-11%	u	-2	16
C#CCOCCOCCOCCNc1nc(N2CCN(C(=O)Cn3cc(CCCCN)nn3)CC2)nc(N2CCN(C(=O)[C@H]([C@@H](C)CC)n3cc(CCCN=C(N)N)nn3)CC2)n1	-8%	0.74µM*	23%	u	x	x
CCCN(C(=O)C(=O)Nc1ccc2nc3n(c(=O)c2c1)CCCCC3)c1ccc(OCC)cc1	-3%	0.12µM*	u	-9%	6	14
CCOc1ccc(C=NNc2ccc(S(=O)(=O)Nc3ccccc3C(=O)O)cc2[N+](=O)[O-])cc1OC	6%	x	7%	x	x	x
Cc1ccc(F)cc1-c1ccc(C(=O)N=C(N)N)o1	x	x	x	x	32*	60*
C=CCN(C(=O)CSc1nc2c(sc3ccccc32)c(=O)n1CCN(CC)CC)c1ccccc1	u	u	-50%	0%	-8	-25
N#Cc1ccc(OCC(=O)OCC(=O)Nc2sccc2C(N)=O)cc1	19%	-20%	7%	9%	x	x

Bioassay records as filed in PubChem.
